Where “and” joins values, the source holds several entries; their conditions need not be identical. Equal values may be shown once. Inconclusive results are not listed. Where a call stands in place of a potency, no number is given. Values without a mark were called inactive. Calls of active or inactive are those of the source. Calls follow the shape of the dose curve; as a rule, active = well fitted cell-killing curve with a large enough effect in the repeat runs; inconclusive = weak or mixed curves; inactive = no such curve, though single readings can be large or run the other way.
assay: qHTS assay for identifying genotoxic compounds that show differential cytotoxicity against isogenic chicken DT40 cell lines with known DNA damage response pathways - Rad54/Ku70 mutant cell line (AID 743015); details: DT40 Rad54/Ku70 mutant viability, CellTiter-Glo, 40 h; series mostly up to 66.8 µM; activity change, negative = cytotoxicity: at the top concentration; also: nearly all actives have a fitted effect of over 60% in size
Description: National Center for Advancing Translational Sciences [NCATS]
NIH Chemical Genomics Center [NCGC]
U.S. Environmental Protection Agency [EPA]
National Institutes of Environmental Health Sciences [NIEHS]
National Toxicology Program [NTP]
U.S. Food and Drug Administration [FDA]
DNA repair pathways play a critical role in cellular homeostasis by repairing DNA damage induced by endogenous processes and xenobiotics. Isogenic chicken DT40 cell lines deficient in different DNA repair pathways can be used to identify genotoxic compounds and aid in characterizing the nature of the DNA damage induced. Two DNA repair-deficient cell lines with disrupted genes, Rad54/Ku70 or Rev3, were used to screen the Tox21 10K compound library. Possible genotoxicity was based on the presence of a significant increase in cytotoxicity in one or more of the DNA repair-deficient cell lines compared to that observed in the parental DNA repair-proficient cell line. CellTiter Glo viability assay (Promega, Madison, WI) was used to measure cell viability in these cells after compound treatment. This assay includes the data from the Rad54/Ku70 mutant cell line.
Tox21 Assay Protocol Summary:
300 DT40 mutant cells in 5 uL/well were dispensed into white, solid-bottom 1536-well plates using a Multidrop Combi (ThermoFisher Scientific, Waltham, MA) dispenser. After the assay plates were incubated at 37 C/5% CO2 for approximately 0.5 hour, 23 nL of compounds dissolved in DMSO, positive controls or DMSO only was transferred into the assay plate by a pintool work station (Kalypsys, San Diego, CA). The assay plates were incubated at 37 C/5% CO2 for 40 hours. After 5 uL per well of CellTiter-Glo reagent was added into each well of the assay plates, the plates were incubated for 30 min at room temperature and the luminescence intensity of the plates was measured using a ViewLux (PerkinElmer, Shelton, CT) plate reader.
Potency is read from the fitted curve at half-maximal effect.

Q: With `CC(C)C#N` as the compound, how does the Potency read?
A: inactive

Q: For `C1CC2OC2CC1C1CO1` (stereo not given), which Potency is on record?
A: inactive

Q: With `CC(C)C1(C)N=C(c2nc3ccccc3cc2C(=O)O)NC1=O` (stereo not given) as the compound, how does the Potency read?
A: inactive

Q: With `Cc1ccc(N)cc1Cl` as the compound, how does the Potency read?
A: inactive

Q: For `CC(Br)C(=O)O` (stereo not given), which Potency is on record?
A: inactive

Q: For `CC(C)OC(=O)Nc1ccccc1`, which Potency is on record?
A: inactive

Q: For `[N-]=[N+]=[N-]`, which Potency is on record?
A: inactive

Q: For `Clc1ccc(Cl)cc1`, which Potency is on record?
A: inactive

Q: With `c1ccc2c(c1)Oc1ccccc1O2` as the compound, how does the Potency read?
A: inactive

Q: Which “activity change, negative = cytotoxicity” value does the source give for `CCOP(=S)(OCC)SCCSCC` here?
A: 1.01% [at 95.1 µM]

Q: With `Nc1ccc(Br)cc1` as the compound, how does the Potency read?
A: inactive

Q: For `COP(N)(=O)SC` (stereo not given), which “activity change, negative = cytotoxicity” value is on record?
A: 8.29%

Q: With `CN=C=S` as the compound, how does the Potency read?
A: inactive

Q: With `Cc1cc(Cl)ccc1O` as the compound, how does the “activity change, negative = cytotoxicity” value read?
A: 8.16%

Q: For `CCC12COCN1COC2`, which Potency is on record?
A: inactive

Q: Which Potency does the source give for `CCCC1COC(Cn2cncn2)(c2ccc(Cl)cc2Cl)O1` (stereo not given) here?
A: 55.5 µM (active) and 17.2 µM (active)

Q: With `CCNc1nc(NC(C)C)nc(SC)n1` as the compound, how does the Potency read?
A: 61.1 µM (active)

Q: With `O=NN1CCCC1` as the compound, how does the Potency read?
A: inactive

Q: With `CN(C)CCO` as the compound, how does the Potency read?
A: inactive

Q: Which Potency does the source give for `ClCCBr` here?
A: inactive

Q: With `C#CC(C)(C)NC(=O)c1cc(Cl)cc(Cl)c1` as the compound, how does the “activity change, negative = cytotoxicity” value read?
A: -13.9% [at 95.1 µM]

Q: For `CCN(CC)c1ccccc1`, which Potency is on record?
A: inactive

Q: With `NCC(O)c1ccc(O)cc1` (stereo not given) as the compound, how does the Potency read?
A: inactive

Q: For `COC(=O)NS(=O)(=O)c1ccc(N)cc1`, which Potency is on record?
A: inactive

Q: Which Potency does the source give for `c1ccc(OP(Oc2ccccc2)Oc2ccccc2)cc1` here?
A: inactive

Q: For `CC(=O)C=C(C)C`, which Potency is on record?
A: inactive

Q: Which Potency does the source give for `Clc1ccccc1Cl` here?
A: inactive

Q: With `O=c1n(Cl)c(=O)n(Cl)c(=O)n1Cl` as the compound, how does the Potency read?
A: inactive

Q: Which Potency does the source give for `Cc1ccc(N)cc1N` here?
A: 17.2 µM (active)

Q: For `O=C(NC(=O)c1c(F)cccc1F)Nc1cc(Cl)c(OC(F)(F)C(F)C(F)(F)F)cc1Cl` (stereo not given), which Potency is on record?
A: 5.96 µM (active) and 21.7 µM (active)

Q: For `Cc1ccccc1O`, which Potency is on record?
A: inactive

Q: For `CN(C)[C@@H]1C(=O)C(C(N)=O)=C(O)[C@@]2(O)C(=O)C3=C(O)c4c(O)cccc4[C@@](C)(O)[C@H]3C[C@@H]12`, which Potency is on record?
A: inactive

Q: For `CCC[N+](=O)[O-]`, which Potency is on record?
A: inactive

Q: With `CCCCCCCCCl` as the compound, how does the Potency read?
A: inactive

Q: For `CC(C#N)CCC#N` (stereo not given), which Potency is on record?
A: inactive

Q: Which Potency does the source give for `O=c1[nH]c2ccccc2c(=O)o1` here?
A: inactive

Q: Which “activity change, negative = cytotoxicity” value does the source give for `CC(C)OC(=O)Nc1cccc(Cl)c1` here?
A: -20.2%

Q: For `CCCN(CCC)N=O`, which Potency is on record?
A: inactive

Q: With `O=C1CCCN1` as the compound, how does the Potency read?
A: inactive

Q: Which Potency does the source give for `BrCCBr` here?
A: inactive

Source: PubChem BioAssay (Tox21)
